The full list was thinned out, with hits kept by preference.
CHX counter = counter-screen hit for Shiga toxin inhibitors, cycloheximide; actives 12% (n = 300,000); cell reporter, cycloheximide protein synthesis inhibition counterscreen; max response, %; in the data active = max response mostly above about 13%, no sharp cut-off; inactive = mostly below about 14%; note: read at 38.3 µM for the half of the compounds with a filed dose; 0% is about no effect
LmPK inhibitor = inhibitors of Leishmania mexicana pyruvate kinase | Q27686 | purified LmPK, Kinase-Glo ATP luminescence, 1 h | Potency, µM (series often up to 57.5 µM), inactives show at the highest dose activity change, negative = inhibition, actives largely listed as inhibitors | actives 0.37% (n = 290,000) | AID 1721; note: potency is the fitted concentration of half-maximal effect; % is set by controls: 0 for no effect and ±100 for the full control effect
Target sequence (Q27686 whole entry, looked up): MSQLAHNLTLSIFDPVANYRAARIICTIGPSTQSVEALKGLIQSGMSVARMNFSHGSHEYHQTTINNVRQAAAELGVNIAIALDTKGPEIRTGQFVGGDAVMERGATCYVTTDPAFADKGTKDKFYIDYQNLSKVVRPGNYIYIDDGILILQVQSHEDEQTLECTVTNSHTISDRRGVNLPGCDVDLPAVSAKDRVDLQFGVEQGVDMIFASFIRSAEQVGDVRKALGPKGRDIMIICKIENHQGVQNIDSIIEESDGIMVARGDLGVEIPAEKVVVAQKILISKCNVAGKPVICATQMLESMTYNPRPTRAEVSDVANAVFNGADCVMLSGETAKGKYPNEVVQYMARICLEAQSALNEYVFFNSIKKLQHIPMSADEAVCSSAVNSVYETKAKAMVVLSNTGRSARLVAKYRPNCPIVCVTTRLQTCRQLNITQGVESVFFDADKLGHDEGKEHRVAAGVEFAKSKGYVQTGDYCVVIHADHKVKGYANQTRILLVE
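Purified LmPK (0.1 nM) with 0.5 mM PEP and 0.1 mM ADP in imidazole buffer pH 7.2 with MgCl2/KCl, 1 h at room temperature. ATP formed was read by luciferase luminescence and normalized to no-enzyme and uninhibited controls.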
Sm TGR inh = S. mansoni TGR enzyme inhibition. actives 3% (n = 360,000). purified TGR, DTNB reduction, TNB absorbance 405 nm. Potency, µM (top dose mostly 114 µM), inactives show at the top dose activity change, negative = inhibition, actives largely listed as inhibitors; note: potency is the fitted concentration of half-maximal effect; % is set by controls: 0 for no effect and ±100 for the full control effect; nearly all actives have a fitted effect of over 60% in size
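Kinetic colorimetric format: TGR-catalysed, NADPH-driven DTNB reduction monitored via TNB absorbance. Enzyme dispensed at 20 nM; compound exposure 15 min at room temperature before reaction start.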
Giardia FBPA inh = blocks Giardia fructose-bisphosphate aldolase activity. purified Giardia FBPA. Potency, µM (series often up to 59.6 µM), without a hit: at the top dose activity, negative = inhibition, usual class: inhibitors. actives 0.71% (n = 290,000); note: potency is the fitted concentration of half-maximal effect; % is set by controls: 0 for no effect and ±100 for the full control effect; nearly all actives have a fitted effect of over 55% in size
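Giardia FBPA (40 nM reagent) was preincubated 10 min at RT with compound (up to 57.5 uM final), then substrate plus GAPDH/TPI/NAD/arsenate coupling system with diaphorase/resazurin was added; resorufin fluorescence (525/598 nm) was read after 20 min.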
Tb PYK inh = blocks Trypanosoma brucei pyruvate kinase; TbPYK enzyme, Kinase-Glo Plus ATP luminescence, 45 min; Potency, µM (doses to about 76.8 µM), for inactives: at the highest dose activity, negative = inhibition, usual class: inhibitors; actives 0.12% (n = 410,000); Q57TT1; note: potency is the fitted concentration of half-maximal effect; % is set by controls: 0 for no effect and ±100 for the full control effect; nearly all actives have a fitted effect of over 50% in size
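Luminescence from Kinase-Glo Plus, added after a 45-minute room-temperature reaction, served as the end-point read-out. The enzyme and substrate were preincubated with compound before ADP (130 uM final) initiated turnover. Concentration-effect curves came from normalized qHTS data.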
Shiga inhibitor = Shiga toxin inhibition | Vero cells, Shiga toxin protein synthesis inhibition reporter | inhibition, % at 38.7 µM | actives 9.2% (n = 290,000); in the data active = inhibition mostly above about 28%, no sharp cut-off; inactive = mostly below about 43%; note: 0% is about no effect
* = called active by the depositor; ? = inconclusive; nt = no result given; + = active, no number; [ ] = dose if it differs, or a comment. Unless noted, calls come from the whole dose curve; as a rule, active = well fitted curve in the direction sought with a large enough effect; inconclusive = small, poorly fitted or top-dose-only effect, or another doubt; inactive = no such curve, though single readings can be large; an effect the other way counts as inactive or inconclusive.

SMILES	CHX counter	LmPK inhibitor	Sm TGR inh	Giardia FBPA inh	Tb PYK inh	Shiga inhibitor
Cn1cccc1/C=N/NC(=O)c1ccn[nH]1	23*	?	-2%	-14%	-13%	120*
CC(C)(C)c1cc(C(=O)CCN2CCOCC2)cc(C(C)(C)C)c1O	-2	0%	3.5µM*	-7%	5%	15
CC(CCCN(C)C)C(Cc1ccccc1)c1ccccc1 (stereo not drawn)	nt	nt	nt	nt	1%	nt
COc1cc(/C=C2\N=C3CCCCCN3C2=O)ccc1O	30*	-10%	56µM*	-1%	8%	114*
c1ccc(-c2nnc3sc(CN4CCc5ccccc54)cn23)cc1	24	2%	-24%	-7%	-5%	46*
CC1(C)OC(C(O)(c2cccc3c2oc2ccccc23)c2cccc3c2oc2ccccc23)C(C(O)(c2cccc3c2oc2ccccc23)c2cccc3c2oc2ccccc23)O1 (stereo not drawn)	nt	nt	nt	-1%[12.9 µM]	nt	nt
CC(=O)Nc1nnc(SCC(=O)N2CCCc3ccccc32)s1	-6	4%	0%	6%	-3%	-1
CCOC(=O)C1=C(Cc2ccc(F)cc2)C(=O)c2ccccc2C1=O	3	?	?	1.8µM*	?	4
CCC(=O)N1CCc2cc(Br)cc(S(=O)(=O)N3CCN(c4ccc(C)cc4)C(C)C3)c21 (stereo not drawn)	nt	nt	-3%	nt	0%	nt
COc1ccc(-n2c(CN3CCN(c4ccccc4)CC3)nc3ccc([N+](=O)[O-])cc3c2=O)c(OC)c1	-4	-1%	?	-5%	-1%	-5
Nc1nc(CCl)nc(Nc2ccc3ccccc3c2)n1	74*	-5%	16µM*	-24%	10%	90*
Nc1c(C(=O)N2CCCCC2)sc2nc3c(cc12)CCCC3	50*	2%	-3%	-7%	-22%	108*
Cc1cc(C)c(-c2csc(NC(=O)/C=C/c3cccs3)n2)c(C)c1	-5	-1%	0%	-4%	-2%	-10
COc1ccc2oc(C(=O)Nc3nc(C)cs3)c(C)c2c1	nt	nt	1%	nt	2%	nt
NC(=O)CSc1nnc(-c2cccs2)n1Cc1ccco1	1	-4%	-21%	-2%	-8%	10
Cc1ccc(C(=O)NC(=S)N(C)C2CCCCC2)cc1	50*	-2%	4%	nt	-17%	126*
C/C(=N\NC(=O)COc1cccc2ccccc12)c1cccs1	-3	2%	11%	3%	-9%	-4
Cc1ccc(CN2CCN(CC(=O)NCc3ccccc3Cl)C2=O)cc1	nt	nt	1%	nt	2%	nt
O=C(Nc1ccc(F)cc1F)c1csc(-c2ccncc2)n1	27*	-1%	0%	1%	-10%	15
O=C1NC(=O)C(Cc2cccs2)C(=O)N1	-4	-2%	40µM*	3%	?	-38
CCCCCCCNC(=O)C1(CC2CC(c3cccc(Br)c3)=NO2)CCN(C(=O)OC(C)(C)C)CC1 (stereo not drawn)	15*	-1%	-4%	-1%	-10%	15
CC(=O)Nc1ccc(N/C=C2/CCCC2=O)cc1	11*	2%	?	-12%	2%	49*
O=C(Nc1ccccc1)Oc1cccc(Br)c1	14*	-7%	12%	-4%	-2%	28
c1cc2c(cc1C1=NNC(=NC3CC3)SC1)OCCO2	-8	11µM*	4%	5%	?	-20
COc1ccc(-c2csc(Nc3cccnc3)n2)cc1OC	21	-4%	-8%	3%	-2%	+
SMILES	CHX counter	LmPK inhibitor	Sm TGR inh	Giardia FBPA inh	Tb PYK inh	Shiga inhibitor
N=C1S/C(=C\c2ccco2)C(=O)N1c1ccc2c(c1)OCO2	33*	-1%	nt	-9%	3%	74*
Cc1cccc(NC(=S)NC(=O)C2CC2)c1	45*	1%	35µM*	nt	nt	35*
COCCN(CCOC)C(=O)c1cc2c(=O)n3ccccc3nc2s1	34*	7%	8%	-21%	-6%	23
COCCn1c(C)cc(C(=O)COC(=O)c2ccc(Br)o2)c1C	29*	0%	-16%	1%	2%	55*
CCOC(=O)c1c(-c2ccccc2)oc2ccc(NS(=O)(=O)c3ccc(C)cc3)cc12	nt	nt	0%	nt	2%	nt
Cc1cccc(-n2cnc3c(c2=O)c2nc4ccccc4nc2n3Cc2ccco2)c1	13	-6%	2.8µM*	-19%	-14%	31
CC(C)(C)[C@@H]1CCC(=O)N(CC[C@H](Sc2ccccc2)c2ccccc2)CC1	1	0%	-33%	-3%	0%	6
C=C(C)CN=C1NN=C(c2cc(C)n(-c3ccc(C)cc3)c2C)CS1	5	-4%	-15%	-12%	-16%	-1
Cc1ccccc1-c1nnc(-c2ccc(Br)cc2)o1	21*	2%	5%[11.4 µM]	0%	-18%	53
COc1cc(/C=C/C(=O)OCC(=O)NCCc2ccc(S(N)(=O)=O)cc2)ccc1OCC#N	nt	nt	1%	nt	2%	nt
c1ccc2c(c1)CCN(c1nc3cc4c(cc3s1)OCO4)C2	40*	?	-7%	-27%	-19%	97*
O=C(c1ccc2c(c1)N(Cc1ccc(Cl)cc1)C(=O)c1ccccc1S2(=O)=O)N1CCc2ccccc21	nt	nt	1%	nt	14%	nt
Cc1ccc(CNC(=O)CCC2CCCN(Cc3ccc4cccc(F)c4n3)C2)o1 (stereo not drawn)	-3	4%	40µM*	1%	-2%	-13
CCc1nc(N2CCN(C(=O)c3ccco3)CC2)c(C#N)c2c1COC(C)(C)C2	3	8%	0%	-1%	-1%	-3
O=C(NCCc1ccccc1)c1coc(=O)c(Br)c1	14*	3%	1%	-3%	2%	26
CCN(C(=O)CSc1nc2ccccc2n1CC(=O)NCc1ccc(OC)cc1)c1ccccc1	nt	nt	0%	nt	1%	nt
CC(=O)c1ccc(NC(=O)c2ccc(-c3nc(COc4ccc(C)cc4)c(C)o3)cc2)cc1	nt	nt	11%	nt	-5%	nt
CCOc1ccccc1N(CC(=O)NCc1ccco1)C(=O)CCC(=O)Nc1nccs1	-6	-8%	1%	4%	-5%	-5
CC(=O)c1ccc(OCc2cc(C(=O)NCC3CCCCO3)no2)cc1 (stereo not drawn)	25*	-4%	17%	-15%	-5%	46*
COc1cc(CO)ccc1OCc1ccc(Cl)nc1	51*	-6%	4%	-5%	2%	149*
Cc1cc(C)c2sc(NNC(=O)C3COc4ccccc4O3)nc2c1 (stereo not drawn)	-3	0%	-12%	8%	10%	-8

High-throughput results: PubChem BioAssay, National Center for Advancing Translational Sciences (NCATS)
